PubChem BioAssay (NCI)
About 79,000 compounds went through this panel and 15% of them were active in at least one assay; those are over-represented in the sample as a whole. Unmarked numbers belong to inactive results. Calls of active or inactive are those of the source. Rule as the data show it: active = growth inhibition above about 70%; inactive = the rest.

Columns and labels:
[1] = NCI Yeast Anticancer Drug Screen. Data for the rad50 strain (AID 155);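 also: 0% = growth of vehicle-only cultures of the same strain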; conditions: S. cerevisiae rad50 strain growth inhibition; at 50.0 µM; active compounds read high
Outline: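 Readout: growth inhibition relative to vehicle-treated cultures. Compound exposure was carried out in a genetically defined yeast strain deficient in DNA damage repair.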

[2] = NCI Yeast Anticancer Drug Screen. Data for the mec2-1 strain (AID 157); conditions: S. cerevisiae mec2-1 strain, at 50.0 µM, active compounds read high
Outline: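 Vehicle-treated cultures served as reference for growth inhibition of compound-exposed mec2-1 yeast.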

[3] = NCI Yeast Anticancer Drug Screen. Data for the sgs1 mgt1 strain (AID 161);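 also: 0% = growth of cultures given vehicle only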; conditions: S. cerevisiae sgs1 mgt1 strain, at 50.0 µM, active compounds read high
Outline: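 Test agents were incubated with a DNA-repair-mutant yeast strain. Growth was then read and compared against vehicle-treated controls.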

[4] = NCI Yeast Anticancer Drug Screen. Data for the cln2 rad14 strain (AID 165);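 also: 0% = growth equal to vehicle treated cultures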; conditions: S. cerevisiae cln2 rad14 strain, at 50.0 µM, active compounds read high
Outline: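 Each compound was tested on cln2 rad14 yeast. Inhibition of growth was calculated against vehicle-exposed controls.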

[5] = NCI Yeast Anticancer Drug Screen. Data for the bub3 strain (AID 167); conditions: S. cerevisiae bub3 mutant strain, at 50.0 µM, active compounds read high
Outline: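 Readout: yeast growth inhibition, expressed relative to vehicle-only wells. The test organism is a mutant strain from a panel with lesions in DNA repair or checkpoint genes.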

[6] = NCI Yeast Anticancer Drug Screen. Data for the mlh1 rad18 strain (AID 175); conditions: S. cerevisiae mlh1 rad18 strain growth inhibition; at 50.0 µM; active compounds read high
Outline: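 Vehicle-treated cultures served as the reference for growth inhibition in a yeast strain carrying DNA damage repair alterations exposed to each compound.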

Row | SMILES | growth inhibition [1] | growth inhibition [2] | growth inhibition [3] | growth inhibition [4] | growth inhibition [5] | growth inhibition [6]
1 | C=CCN1CC2CN=NC2(C#N)C1 (stereo unspecified) | -10.8% | 6.45% | 0.65% | -22.3% | 6.7% | -4.95%
2 | C1CCC(N2CSC3CCCCC32)CC1 (stereo unspecified) | -0.65% | -12.2% | 4.35% | -18.2% | 16.2% | 5.6%
3 | O=[C-]CC(=O)c1ccccc1.O=[C-]CC(=O)c1ccccc1.[Fe+2] | -7.85% | 3.15% | 8.5% | 12% | -0.65% | 6.15%
4 | O=CNc1ccccc1 | 18.6% | 1.7% | 0.85% | 6.5% | 7.65% | 7.25%
5 | O=C(CC(=O)C(F)(F)F)c1cccs1.O=C(CC(=O)C(F)(F)F)c1cccs1.O=C(CC(=O)C(F)(F)F)c1cccs1.[Gd] | 29.8% | 26.2% | 26.9% | -3.25% | 44% | 15.9%
6 | Nc1nc(N)c2[nH]c(N)nc2n1 | -9.65% | -12.2% | -8.9% | -14.4% | 3.45% | -55.3%
7 | Cc1c2ccncc2c(C)c2c1[nH]c1ccccc12 | 91.2% (active) | 89.5% (active) | 90.5% (active) | 84.9% (active) | 89.6% (active) | 90.7% (active)
8 | CCCCCCNC(=O)CBr | 34.6% | 4.55% | 14.6% | 3.4% | 16.8% | 30%
9 | COC(=O)C1=C(O)C(C(=O)OC)C2/C(=[N+](/[O-])O)c3c(cc([N+](=O)[O-])cc3[N+](=O)[O-])C1C2[N+](=O)[O-] (stereo unspecified) | 75.8% (active) | 81% (active) | 87.8% (active) | 66.3% | 67.8% | 90.7% (active)
10 | CC(C)OP(=O)(OC(C)C)/C(C#N)=C/c1ccco1 | -23.9% | -51% | -23.6% | -32.2% | -20.1% | -31.9%
11 | [I][Ni][I].c1ccc([PH+](c2ccccc2)c2ccccc2)cc1.c1ccc([PH+](c2ccccc2)c2ccccc2)cc1 | 21% | 38.4% | 64% | 17.6% | 5.7% | 48.7%
12 | CN(C)c1ccccc1 | 0.35% | 42.1% | 5.35% | -7.4% | 3.1% | 2.65%
13 | CCOP(=O)(Cc1ccc(N)cc1)OCC | -23% | -34% | -21.2% | 19.9% | -23.9% | -14.2%
14 | O=C1NC(=O)C(O)(Cc2ccccn2)C(=O)N1 | 9.9% | 6.45% | 13.5% | 13.2% | -21.1% | -6.65%
15 | CCC[CH2][Sn]([CH2]CCC)[CH2]CCC.CCC[CH2][Sn]([CH2]CCC)[CH2]CCC | 99.4% (active) | 99.7% (active) | 99.7% (active) | 99.5% (active) | 99.7% (active) | 99.2% (active)
16 | O=S(=O)(F)c1ccccc1C[P+](c1ccccc1)(c1ccccc1)c1ccccc1 | 84.2% (active) | 86% (active) | 66% | 66.7% | 82.8% (active) | 91% (active)
17 | [CH3][Sn]1([CH3])[O]CC(COc2cc(Cl)c(Cl)cc2Cl)[O]1 (stereo unspecified) | -22.4% | 6.65% | 2.95% | 5.35% | -10.1% | 4.5%
18 | CN1C(=O)N(C)C(O)C(Cl)(Cl)C1=O (stereo unspecified) | -4.75% | 10.1% | 13.6% | 30.6% | 26.1% | 11.6%
19 | C=CC1CN2CCC1CC2C(O)c1ccnc2ccccc12 (stereo unspecified) | 11.9% | -3.7% | 5.95% | 10.9% | 20.1% | 4.1%
20 | C=CC(Cl)OC(=O)C(C)O (stereo unspecified) | 16.5% | 20.2% | 15.2% | 11.3% | 1.55% | 6.4%
21 | CCOC(=O)CN(Cc1ccccc1)Cc1c(C(=O)c2ccccc2)c2ccccc2n1C(=O)c1ccccc1 | 3.75% | -11.8% | -10.9% | -75.2% | -16.6% | -18.6%

Row | SMILES | growth inhibition [1] | growth inhibition [2] | growth inhibition [3] | growth inhibition [4] | growth inhibition [5] | growth inhibition [6]
22 | CCCCOP(=O)(CSCC)OCCCC | -6.2% | 0.1% | -16.6% | 16.2% | 14.9% | -1.4%
23 | NC(CSSCC(N)C(=O)c1ccccc1)C(=O)c1ccccc1 (stereo unspecified) | 23.9% | 0.8% | 9.3% | 6% | 6.55% | 4.35%
24 | [C-]#[O+].[C-]#[O+].[C-]#[O+].[W].c1ccc([PH+](CC[PH+](c2ccccc2)c2ccccc2)CC[PH+](c2ccccc2)c2ccccc2)cc1 | 0.6% | -18.7% | -1.8% | 3.45% | 3.85% | 2.6%
25 | CCCC[N+]1(C)CCC(OC(=O)C(O)(c2ccccc2)C2CCCC2)C1 (stereo unspecified) | 15.6% | 5.25% | 5.3% | -32.8% | -6.3% | -5.5%
26 | C=CCSc1nc2ccccc2c(=O)n1-c1cc(OC)c(Cl)cc1OC | 9% | -20.9% | 15.1% | 8.45% | 42.5% | -9.25%
27 | C=CCn1nnc(N)n1 | -11.8% | 7.15% | -21.8% | 19.5% | 8.35% | -2.25%
28 | O=C(C(F)(F)Cl)C(F)(F)Cl | 13.8% | -14.9% | 6.85% | 15.6% | -15.2% | 24.3%
29 | O/N=C(/C(=N/O)c1ccccc1)c1ccccc1.O/N=C(/C(=N/O)c1ccccc1)c1ccccc1.[Ni] | -10.2% | -6.5% | 5.05% | -21.8% | 2.15% | -14.8%
30 | O=[As]c1ccc(C(=O)Cl)cc1 (stereo unspecified) | -2.3% | -16.4% | -20.1% | 2.15% | -25.3% | 0.45%
31 | [Cu].[NH2-].[NH2-].[NH2-].[NH2-] | -21.8% | -15.8% | -23.1% | -64.8% | -4.05% | -23.6%
32 | O=c1ccc2c(O)c3ccoc3cc2o1 | -14.7% | -10% | 5.7% | -5.05% | 3.45% | -22.9%
33 | CCOP(=O)(OCC)O/N=C(/CC)c1ccccc1 | 5.35% | -8.75% | 11.4% | -13.4% | -1.55% | -12.1%
34 | O=C(Nc1cc(Cl)c(Cl)cc1Cl)C(=O)C1C(=O)NC(=S)NC1=O | 0.35% | -8.2% | -9% | 9.75% | 12.9% | -22.4%
35 | COc1ccc(C(O)(C(=O)OCCSC)c2ccc(OC)cc2)cc1 | -5.1% | 2.85% | -2.6% | -21.5% | 9% | 0.1%
36 | COC(=O)c1ccccc1N | 13.5% | 1.95% | -0.55% | -29.5% | -2.9% | -6.75%
37 | COc1ccc(C(CC(=O)O)CC(=O)N(CCCl)CCCl)cc1C (stereo unspecified) | 64% | 25.6% | 17% | 27.1% | 63.7% | 24.4%
38 | O=C(NC(CCS(=O)(=O)NCc1ccc(S(=O)(=O)F)cc1)C(=O)OCc1ccccc1)OCc1ccccc1 (stereo unspecified) | 26.8% | 5.7% | 16.6% | 15.4% | 0.2% | 29.9%
39 | Oc1ccc(Cl)c(Cl)c1 | -3.45% | -32.5% | -72.8% | -3.1% | -51.5% | -13.8%
40 | CC1(C)N=C(N)N=C(N)N1c1ccc(OCCOc2ccc(S(=O)(=O)F)cc2)cc1 | -11.1% | -14.4% | -2.05% | -59.4% | -10.7% | -18.4%
41 | CN(C)P(=O)(N(C)C)N(C)C (tested in a mixture with another compound) | 8.45% | -7% | 3.65% | -21.1% | -31.6% | -14.3%
